Our source for the outcome and AC50 values is PubChem BioAssay (EPA / NIEHS).

The AC50 is the midpoint of the concentration-response curve, whichever way the signal moves.

Several values for one entry are separate records, joined by “and”; a condition that tells them apart may be missing. Identical values can stand only once. Inconclusive results are not listed. More than one record can exist for a structure, and the calls need not agree. Activity calls are given as the source filed them. The calls were made as follows, unless noted: active = hit-call score of the fitted dose curve at least 0.9, where 1 is the maximum; inactive = score below 0.9.

Test [1] in a line: BSK_BT_PBMCCytotoxicity: PBMC Cytotoxicity Assessment in the BioMAP Diversity Plus: BT Assay (AID 2284225).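 Also: PBMC viability measured by Alamar Blue dye reduction fluorescence.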 To be noted: primary human B cells with PBMC. A digest of the protocol:
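75,000 cells/well; cpd 1 h → SEB + TSST-1 (20 ng/mL final each) → 90 h → Alamar Blue 6 h → fluor. 546/580 nm. DMSO = neg. control/baseline.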

Read-out in test [2]: Secreted IgG (sIgG), gene 3500
Put plainly: BSK_BT_sIgG: BioMAP Diversity Plus: BT Assay for Secreted IgG (sIgG) Biomarker Activity (AID 2284226). To be noted: primary human B cells with PBMC. A digest of the protocol:
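Secreted IgG from a human primary B cell–PBMC co-culture was measured by ELISA 24 hours after dosing, with DMSO defining baseline activity.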

A short description of test [3]: BSK_BT_Bcell_Proliferation: Viability Assessment in the BioMAP Diversity Plus: BT Assay for B cell Proliferation (AID 2284227). To be noted: primary human B cells with PBMC. The method, boiled down:
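SRB-based protein staining (0.1% SRB after 10% TCA fixation, 560 nm) quantifies proliferation in human B cells co-cultured with PBMC, 72 h post-dosing, with signal gain scored relative to DMSO negative control.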

Read-out in test [4]: Interleukin 6 (IL6), IL6 (gene 3569)
Put plainly: BSK_BT_xIL6: BioMAP Diversity Plus: BT Assay for Interleukin 6 (IL6) Biomarker Activity (AID 2284228). To be noted: primary human B cells with PBMC. A digest of the protocol: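 IL-6 secretion measured (Luminex xMAP) in human primary B cell + PBMC co-culture at 24 h of chemical exposure; DMSO served as negative control and activity baseline, with curves fitted for increase.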

Read-out in test [5]: Interleukin 17A (IL17A), IL17A (gene 3605)
Put plainly: BSK_BT_xIL17A: BioMAP Diversity Plus: BT Assay for Interleukin 17A (IL17A) Biomarker Activity (AID 2284229). To be noted: primary human B cells with PBMC. A digest of the protocol:
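Human primary B cells plus PBMC, treated 24 h with chemicals; supernatant IL-17A quantified on Luminex xMAP beads. Gain of signal over DMSO control scored as activity.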

Read-out in test [6]: Tumor necrosis factor (Homo sapiens) (UniProt P01375)
Put plainly: BSK_BT_xTNFa: BioMAP Diversity Plus: BT Assay for Tumor necrosis factor alpha (TNF-alpha) Biomarker Activity (AID 2284230). To be noted: primary human B cells with PBMC. The method, boiled down:
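Compounds were added to a B cell plus PBMC co-culture, and after 24 h secreted TNF-alpha was quantified with Luminex xMAP technology, with responses fitted upward from the DMSO control.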

Read-out in test [7]: Vascular cell adhesion molecule 1 (VCAM1), VCAM1 (gene 7412)
Briefly: BSK_MyoF_VCAM1: BioMAP Diversity Plus: MyoF Assay for Vascular cell adhesion molecule 1 (VCAM1) Biomarker Activity (AID 2284231). To be noted: primary human lung fibroblasts. A digest of the protocol: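 VCAM-1 levels, lung fibroblasts, ELISA, 24 h exposure, increase scored relative to DMSO.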

Read-out in test [8]: Collagen I, COL1A1 (gene 1277)
Briefly: BSK_MyoF_CollagenI: BioMAP Diversity Plus: MyoF Assay for Collagen I Biomarker Activity (AID 2284238). To be noted: primary human lung fibroblasts. The method, boiled down: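 Measured by ELISA: Collagen I from human lung fibroblasts 24 h after compound addition, analysed for signal gain with DMSO as baseline; overt toxicity read from SRB staining of parallel cultures at the same time.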

Read-out in test [9]: Collagen III, COL3A1 (gene 1281)
Briefly: BSK_MyoF_CollagenIII: BioMAP Diversity Plus: MyoF Assay for Collagen III Biomarker Activity (AID 2284239). To be noted: primary human lung fibroblasts. The method, boiled down: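 Multiplexed cell assay in lung fibroblasts, harvested at 24 h post-dose. Collagen III detected by ELISA, with positive-direction fitting relative to DMSO vehicle.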

Test [10] in a line: CCTE_Mundy_HCI_Cortical_Synap_Neur_Matur_CellBodySpotCount: CCTE's Synaptogenesis and Neurite Maturation Assay in rat cortical cells for Cell Body Spot Count, Mundy Lab (AID 2284223). The method, boiled down: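 Chemicals were applied to AraC-treated rat primary cortical cells at DIV 7 and measured at DIV 12. Fixed cells were labelled for MAP2, synaptophysin and nuclei, and high-content imaging gave cell body synaptophysin spot counts per neuron relative to DMSO.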

Test [11] is described as follows: CCTE_Mundy_HCI_hNP1_Pro_ResponderAvgInten: CCTE's Proliferation Assay in human neuroprogenitor cells, Mundy Lab (AID 2284224; active = hit-call score of the fitted dose curve at least 0.9, where 1 is the maximum). The method, boiled down: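 Human neuroprogenitors (hNP1, WA09 lineage) receive test chemical after 40 to 44 hours of attachment. A four-hour BrdU pulse begins twenty hours later, followed by fixation and high content imaging; signal is referenced to DMSO controls.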

Test [12] is described as follows: UKN2_HCS_IMR90_cell_viability: Viability Assessment in the University of Konstanz (UKN) Leist Lab Neural Crest Cell Migration Assay in human induced IMR90 Pluripotent Stem Cells (UKN2) (AID 2284233).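 Also: viability of neural crest cells differentiated from IMR90 iPSC measured by calcein-AM fluorescence imaging; cells exposed to compound for 24 h after a 24 h migration phase.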 A digest of the protocol:
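iPSC-derived (IMR90) neural crest cells seeded around silicone stoppers on PLO/laminin/fibronectin; after 24 h migration in N2-S with EGF/FGF, chemical added for 24 h. Calcein-AM/Hoechst stained 30 min, high-content imaged; bidirectional fit versus DMSO.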

The nature of test [13]: CCTE_Mundy_HCI_Cortical_NOG_NeuronCount: CCTE's Neurite Outgrowth Assay in rat cortical cells for Neuron Count, Mundy Lab (AID 2284236; active = hit-call score of the fitted dose curve at least 0.9, where 1 is the maximum;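 also: neurons counted by imaging betaIII-tubulin and Hoechst stained cortical cells; cells exposed to compound for about 48 hours before fixation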). A digest of the protocol: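 Read-out: neuron number by high-content imaging of betaIII-tubulin (Alexa Fluor-488) and Hoechst-labelled rat primary cortical cells.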
Test [14] can be described thus: CCTE_Mundy_HCI_Cortical_NOG_BPCount: CCTE's Neurite Outgrowth Assay in rat cortical cells for Branch Point Count, Mundy Lab (AID 2284237).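 Also: branch points counted about two days after chemical exposure.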 The method, boiled down:
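Measured 50.33 h after dosing, this morphology endpoint uses rat primary cortical cultures labelled for betaIII-tubulin. Branch points are quantified by high-content imaging, with DMSO as negative control and baseline.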

Test [15] in a line: CCTE_Mundy_HCI_hNP1_Casp3_7: CCTE's Caspase-Glo 3/7 Assay in human neuroprogenitor cells for Apoptosis, Mundy Lab (AID 2284240). The method, boiled down: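 Neuroepithelial-lineage stem cells from WA09 embryonic cells were treated with chemicals after 40–44 h of culture. Twenty-four hours later, caspase-3/7 activation was detected luminescently after a 30 min room-temperature reagent step, with DMSO as baseline.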

The nature of test [16]: CCTE_Mundy_HCI_hNP1_CellTiter: CCTE's Cell Titer-Glo 2 Assay in human neuroprogenitor cells for Viability, Mundy Lab (AID 2284241; active = hit-call score of the fitted dose curve at least 0.9, where 1 is the maximum;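 also: a hit is a drop in ATP luminescence versus DMSO meaning reduced viability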). A digest of the protocol: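 Measures ATP content in human neural progenitors derived from WA09 embryonic cells. Read-out at 26.5 hours after dosing, with DMSO serving as the negative control and baseline.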
A general note: ATP-based viability assays read luminescence as a measure of living cells.

Test [17] is described as follows: CCTE_Mundy_HCI_Cortical_Synap_Neur_Matur_NeuronCount: CCTE's Synaptogenesis and Neurite Maturation Assay in rat cortical cells for Neuron Count, Mundy Lab (AID 2284242; active = hit-call score of the fitted dose curve at least 0.9, where 1 is the maximum;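 as to AC50: neuron number from Hoechst nuclei and MAP2 staining by high-content imaging; hits reduce neuron count versus DMSO baseline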). The method, boiled down:
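Imaging-based neuron count in rat cortical cultures after chemical exposure from DIV 7 to DIV 12, with AraC added at DIV 5. Activity is fitted relative to DMSO.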

Test [18] is described as follows: UKN4_HCS_LUHMES_cell_viability: Viability Assessment in the University of Konstanz (UKN) Leist Lab Neurite Outgrowth Assay in human LUHMES cells (UKN4) (AID 2284232). A digest of the protocol:
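Human dopaminergic-model LUHMES neurons were exposed to chemicals for 24 h after a 2-day differentiation. Viability was scored by imaging Hoechst H-33342 staining, with activity fitted in both directions relative to DMSO controls.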

A short description of test [19]: TAMU_HCS_1.5hr_SingleDonor1434_Cytotoxicity: Cytotoxicity Assessment using High-content Screening (HCS) Fluorescent Imaging for the Texas A&M University (TAMU) 1.5-hr Human Induced Pluripotent Stem Cell (iPSC)-derived Cardiotoxicity Assay (AID 2284234; active = hit-call score of the fitted dose curve at least 0.9, where 1 is the maximum). A digest of the protocol: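 Human iPSC-derived cardiomyocytes dosed at 0.2, 1, 10, 100 uM final (0.5% DMSO) for 90 min at 37 C. Hoechst 33342-stained nuclei counted by 10x high-content imaging; POD is EC10, a 10% drop in total cell count versus DMSO.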

Sequence of Tumor necrosis factor (Homo sapiens) (P01375 whole entry, looked up): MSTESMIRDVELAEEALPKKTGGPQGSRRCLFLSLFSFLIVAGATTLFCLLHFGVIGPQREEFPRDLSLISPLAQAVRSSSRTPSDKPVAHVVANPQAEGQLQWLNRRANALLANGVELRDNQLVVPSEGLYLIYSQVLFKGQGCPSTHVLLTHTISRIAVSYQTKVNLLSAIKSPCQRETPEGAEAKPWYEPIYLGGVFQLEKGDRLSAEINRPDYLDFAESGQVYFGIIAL

For `CC1(C)Cc2cccc(O)c2O1`, the outcome in test [1], in test [2], in [3], in [4], in [5] and in test [6] was inactive. For the same compound, the outcome in test [7], in test [8] and in [9] was inactive.

As to `COc1cc(OC)nc(NC(=O)NS(=O)(=O)c2ncccc2C(=O)N(C)C)n1`, the result in test [1], in test [2], in test [3], in test [4], in test [5] and in [6] was inactive. Further, the result in test [7], in [8] and in test [9] was inactive.

As to `CC(=O)C(Cl)C(=O)N(C)C` (centres undefined), the AC50 is 20 µM (active) in test [1]; 20 µM (active) in test [2]; 25 µM (active) in [3]; 27.9 µM (active) in test [4]; 29.6 µM (active) in test [6]. The outcome in test [5], in test [7], in test [8] and in test [9] was inactive.

As for `COP(=S)(OC)Oc1ccc(S(=O)(=O)N(C)C)cc1`, the result in test [1], in [3], in test [4], in [5], in test [6] and in test [7] was inactive. For the same compound, the outcome in test [8] and in test [9] was inactive. The AC50 in test [2] was 9.48 µM (active).

`O=[N+]([O-])c1ccc2c3c(cccc13)CC2`: the result in [1], in test [2], in [3], in test [5], in test [6] and in [7] was inactive. The outcome in test [8] and in [9] was inactive. The AC50 in [4] is 20 µM (active).

With `COP(=O)(OC)O/C(=C\Cl)c1cc(Cl)c(Cl)cc1Cl`, the result in [10], in test [12], in [13] and in test [17] was inactive. For the same compound, the AC50 in test [11] is 67 µM (active); in test [13], 51.5 µM (active); in test [14] it was 31.1 µM (active) and 23 µM (active); in [15], 12.4 µM (active) and 70.3 µM (active); in [16], 23.3 µM (active) and 89 µM (active); in [17], 51.5 µM (active).

Consider `O=C1C2(Cl)C3(Cl)C4(Cl)C(Cl)(Cl)C5(Cl)C3(Cl)C1(Cl)C5(Cl)C24Cl` (centres undefined), for which the AC50 in test [10] was 9.8 µM (active); in test [11] it was 21.7 µM (active); in [18], 7.53 µM (active); in [12] it was 3.06 µM (active); in test [13], 15 µM (active); in test [14], 7.19 µM (active). The values for the AC50 in [15] and in test [16] were 20.1 µM (active) and 23.5 µM (active), respectively. Also, the compound was classed as inactive in [17].

Take `O=C(O)CCC(F)(C(F)(F)F)C(F)(F)F`: the outcome in test [1], in test [2], in test [3], in test [4], in test [5] and in test [6] was inactive. The outcome in test [7], in [8] and in test [9] was inactive.

Take `CCOP(=S)(OCC)Oc1nc(Cl)c(Cl)cc1Cl`: the AC50 was 83.2 µM (active) in test [10]; 24.3 µM (active) and 73.3 µM (active) in test [11]; 231 µM (active) in test [18]; 9.92 µM (active) and 75.5 µM (active) in [13]; 29.8 µM (active) in test [14]; 7.91 µM (active) and 89.6 µM (active) in test [15]. Further, the AC50 in [16] was 35.5 µM (active); in [17], 82.7 µM (active) and 26.6 µM (active). In addition, the compound was called inactive in test [10], in [12] and in test [19].

As to `ClC(Cl)=C(Cl)C(Cl)=C(Cl)Cl`, the AC50 in test [1] is 11.1 µM (active); in test [3], 14.2 µM (active); in [4], 11.8 µM (active); in [8], 29.7 µM (active); in [9], 3.97 µM (active). The outcome in test [2], in test [5], in [6], in test [7] and in test [19] was inactive.
